{
  "source": "PubChem BioAssay (NCI)",
  "note": "Several values for one entry are separate records, joined by “and”; a condition that tells them apart may be missing. Identical values can stand only once. This is part of a sample that, as a whole, favours compounds with a hit. Of some 83,000 tested, about 20% had one in any assay.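 Negative percent growth values reflect cell death: -40 means 40% of the cells present at the start died, and -100 means all died.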 Activity calls are given as the source filed them.",
  "data": [
    {"test_system": "SN12C renal", "assay": "NCI-60 one-dose screen, 48 h (100 = growth as untreated, 0 = no growth, -100 = all killed)", "settings": "10 µM", "experimental": "(§1) Growth inhibition of the SN12C human tumor cell line is measured as a screen for anti-cancer activity. Cells are grown in 96 well plates and exposed to the test compound for 48 hours. Compounds are tested at a single concentration, which is 10^-5 M for most compounds. The reported endpoint is percent growth (GI% or GIPRCNT), where numbers from 0 - 100% represent growth inhibition, and numbers from -100% - 0 represent cell death. For example, a value of 40 represents 60% growth inhibition. A value of 0 means no net growth occurred over the course of the experiment. A value of -40 indicates 40% of cells at the beginning of the experiment died by the end of the experiment. A value of -100 means all cells are dead at the end of the experiment.\n(§2) NCI-60 Human Tumor Cell Lines Screen was performed using the standard one-dose NCI protocol, which is described in more detail at https://dtp.cancer.gov/discovery_development/nci-60/default.htm.\n(§3) Compounds with GIPRCNT values below 10 were considered active. Activity score was based on GIPRCNT using the following formula: […]\n(§4) Score is 0 for GIPRCNT values of 100 or above, 50 for GIPRCNT values of 0, and 100 for GIPRCNT values of -100.", "values": [
      {"smiles": "COc1ccc(Cl)cc1C(=O)NCCc1ccc(S(=O)(=O)NC(=O)NC2CCCCC2)cc1", "growth": "91.4% (inactive) and 93.8% (inactive)"},
      {"smiles": "CC#C[C@]1(O)CC[C@H]2[C@@H]3CCC4=CC(=O)CCC4=C3[C@@H](c3ccc4c(c3)OCO4)C[C@@]21C", "growth": "91.2% (inactive)"}
    ]},
    {"test_system": "SN12C renal", "assay": "NCI-60 one-dose screen, 48 h (100 = growth as untreated, 0 = no growth, -100 = all killed)", "settings": "10 µM unless noted", "experimental": "as §1, §2, §3, §4", "values": [
      {"smiles": "CCN(CC)CCC(CNc1c2ccc([N+](=O)[O-])cc2nc2cc(OC)c(OC)cc12)c1ccccc1", "note": "(stereo not given)", "growth": "-27.1% (active) and -91.6% (active)"},
      {"smiles": "Cc1cccc(/C=C\\C(=O)c2ccc(Cl)cc2)c1", "growth": "94.9% (inactive) and 97% (inactive)"},
      {"smiles": "Cc1cc(-c2ccc(NS(=O)(=O)c3ccccc3)c(C)c2)ccc1NS(=O)(=O)c1ccccc1", "growth": "94.7% (inactive) and 98.4% (inactive)"},
      {"smiles": "Cn1c(=O)n(-c2ccc(C(C)(C)C#N)cc2)c2c3cc(-c4cnc5ccccc5c4)ccc3ncc21", "growth": "15.6% (inactive) and 17.1% (inactive)"},
      {"smiles": "CC(/C=N/N1C(=O)c2ccccc2C1=O)c1ccccc1", "note": "(stereo not given)", "growth": "99.6% (inactive)"},
      {"smiles": "CC[N+](CC)(CC(=O)Nc1c(C)cccc1C)Cc1ccccc1", "growth": "85.9% (inactive) and 100% (inactive)"},
      {"smiles": "O=C(CN1CCOCC1)N1CCOCC1", "growth": "95.9% (inactive) and 97.7% (inactive)"},
      {"smiles": "O=C(Nc1cccc(Cl)c1)c1cc2ccccc2cc1O", "growth": "4.02% (active) and 7.65% (active)"},
      {"smiles": "O=C(Nc1ccc(Cl)cc1)c1cc2ccccc2cc1O", "growth": "8.95% (active) and -2.39% (active)"},
      {"smiles": "Cc1ccc(S(=O)(=O)Nc2nc3ccccc3nc2Nc2ccc3nsnc3c2)cc1", "growth": "50.9% (inactive) and 34.8% (inactive)"},
      {"smiles": "O=C1OC2(c3ccccc31)c1ccc(O)c(O)c1Oc1c2ccc(O)c1O", "growth": "98.8% (inactive) and 103% (inactive)"},
      {"smiles": "CN1CCN(CCC=C2c3ccccc3Sc3ccc(S(=O)(=O)N(C)C)cc32)CC1", "growth": "56.9% (inactive) and 76.4% (inactive)"},
      {"smiles": "NC(=S)NN=C1CCC(C2CCCCC2)CC1", "note": "(stereo not given)", "growth": "82.3% (inactive) and 82.5% (inactive)"},
      {"smiles": "COc1cc(Nc2nc3ccccc3nc2NS(=O)(=O)c2ccc(NC(=O)c3ccc(C)c(OC)c3)cc2)cc(OC)c1", "growth": "49.1% (inactive) and 14.8% (inactive)"},
      {"smiles": "NCCSC(C[N+](=O)[O-])c1ccccc1Cl", "note": "(stereo not given)", "growth": "104% (inactive)"},
      {"smiles": "CCC(C)C1(C2CCCC2)NC(=O)NC1=O", "note": "(stereo not given)", "growth": "100% (inactive) and 96% (inactive)"},
      {"smiles": "CNC(=O)c1ccc(C)c(-n2c(C)cc(OCc3ccc(F)cc3F)c(Br)c2=O)c1", "growth": "83.7% (inactive) and 86.1% (inactive)"},
      {"smiles": "CCOC(=O)Nc1ccc2c(c1)/C(=N\\NC(N)=S)c1ccccc1-2", "growth": "73.3% (inactive) and 71.9% (inactive)"},
      {"smiles": "COc1ccc(-c2ncnc3c2ncn3C/C=C/CCl)cc1", "growth": "83.6% (inactive) and 79.6% (inactive)"},
      {"smiles": "CCOc1ccc(Nc2c3ccccc3nc3ccccc23)cc1", "growth": "81.8% (inactive) and 20.6% (inactive) and 27.6% (inactive)"},
      {"smiles": "Oc1c(Cl)cc(Cl)cc1Sc1cc(Cl)cc(Cl)c1O", "growth": "26.8% (inactive) and -26.6% (active) and 72.8% (inactive)"},
      {"smiles": "O=[N+]([O-])c1ccc(/C=N\\NC(=S)Nc2ccc(F)cc2)cc1", "growth": "105% (inactive) and 92% (inactive)"},
      {"smiles": "CC1=C(/C=C/C(C)=C/C=C/C(C)=C/C(=O)O)C(C)(C)CCC1", "growth": "81% (inactive) and 85.3% (inactive) and 73.8% (inactive)"},
      {"smiles": "Nc1n[nH]c(=S)n1-c1ccc(Cl)cc1", "growth": "100% (inactive)"},
      {"smiles": "CC(CN=Cc1ccccc1O)N=Cc1ccccc1O", "note": "(stereo not given)", "growth": "90.4% (inactive) and 98.7% (inactive)"},
      {"smiles": "NC(=O)c1ccccc1OCC(O)CO", "note": "(stereo not given)", "growth": "101% (inactive)"},
      {"smiles": "CN1CCN(C2CCN(C(=O)Nc3cc(Oc4ccc(NC(=O)C5(C(=O)Nc6ccc(F)cc6)CC5)c(F)c4)ccn3)CC2)CC1", "growth": "-55.1% (active) and 50.6% (inactive)"},
      {"smiles": "CCOC(=O)c1c(C)oc(C)c(C(=O)OCC)c1=O", "growth": "113% (inactive) and 97.9% (inactive)"},
      {"smiles": "O=C1c2ccccc2C(=O)N1/N=C/c1ccc2c(c1)OCO2", "growth": "86.3% (inactive)"},
      {"smiles": "NC(=S)N/N=C(\\c1ccc(Br)cc1)C1CC1", "growth": "89.5% (inactive)"},
      {"smiles": "CC1CCCC(=O)O1", "note": "(stereo not given)", "growth": "111% (inactive)"},
      {"smiles": "CCN1CCN(CCNc2nccc(-c3c(-c4cccc(O)c4)nc4sccn34)n2)S1(=O)=O", "growth": "75.8% (inactive) and 66.7% (inactive)"},
      {"smiles": "Clc1ccc(SSc2ccc(Cl)cc2)cc1", "growth": "97.5% (inactive) and 42.4% (inactive)"},
      {"smiles": "CCN(CC)CCCC(C)Nc1ccnc2cc(Oc3ccccc3)ccc12", "note": "(stereo not given)", "growth": "71.2% (inactive) and 74.4% (inactive)"},
      {"smiles": "Cc1ccc2nc3c(nc2c1)-c1cccc2cccc-3c12", "growth": "81.2% (inactive)"},
      {"smiles": "Nc1ccccc1Nc1ccccc1", "growth": "70% (inactive) and 72.6% (inactive)"}
    ]},
    {"test_system": "SN12C renal", "assay": "NCI-60 one-dose screen, 48 h (100 = growth as untreated, 0 = no growth, -100 = all killed)", "settings": "100 µM", "experimental": "as §1, §2, §3, §4", "values": [
      {"smiles": "COc1ccc(Cl)cc1C(=O)NCCc1ccc(S(=O)(=O)NC(=O)NC2CCCCC2)cc1", "growth": "71.4% (inactive)"},
      {"smiles": "CC#C[C@]1(O)CC[C@H]2[C@@H]3CCC4=CC(=O)CCC4=C3[C@@H](c3ccc4c(c3)OCO4)C[C@@]21C", "growth": "-16.1% (active)"}
    ]}
  ]
}
